PubChem BioAssay AID940 (Emory University Molecular Libraries Screening Center, 2007)
Where “and” joins values, the source holds several entries; their conditions need not be identical. Equal entries are not always repeated. The whole screen tested about 260,000 compounds, of which about 2,200 (0.85%) were called active.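 The calls were made as follows: active = compounds whose cAMP rise, as percent of the full-agonist control response, exceeds 60; inactive = the rest.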 Many of the other results were omitted from the sample, so actives are more common in it than they were. More than one record can exist for a structure, and the calls need not agree.

Molecular target: Prostaglandin E2 receptor EP2 subtype (Homo sapiens) (UniProt P43116)
Sequence (P43116 whole entry, looked up): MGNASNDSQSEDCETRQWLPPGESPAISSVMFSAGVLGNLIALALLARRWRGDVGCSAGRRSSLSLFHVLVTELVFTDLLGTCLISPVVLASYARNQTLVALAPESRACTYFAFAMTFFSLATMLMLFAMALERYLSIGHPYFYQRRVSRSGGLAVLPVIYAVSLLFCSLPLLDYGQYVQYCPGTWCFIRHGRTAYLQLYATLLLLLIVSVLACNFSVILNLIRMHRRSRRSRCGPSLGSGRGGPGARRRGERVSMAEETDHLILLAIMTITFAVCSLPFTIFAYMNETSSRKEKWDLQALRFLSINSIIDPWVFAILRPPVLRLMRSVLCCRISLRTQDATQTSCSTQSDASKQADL
Assay: EP2 receptor modulators, cAMP readout, primary screen, cell-based, HTRF cAMP, PGE2 stimulation (AID 940);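 also: rat C6 glioma line stably carrying human EP2 under a CMV promoter; the protocol text gives 20 µM as final concentration; 100% = response of wells given 1 µM PGE2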
Conditions: EP2-expressing cells, cAMP HTRF FRET, PGE2 co-stimulation; at 25 µM; stronger effect = higher value

SMILES | induction
Cc1ccc(Nc2cc(C)nc3c(C)ccc([N+](=O)[O-])c23)cc1 | 66.4% (active)
O=C(Nc1ccccc1F)c1ccccc1-c1ccccc1 | 33.6% (inactive)
CC1CCCN(CC(=O)N2CCN(C(=O)CN3CCCC(C)C3)CC2)C1 (stereo not drawn) | -44.2% (inactive)
CCN1CCN(c2c(Cl)cccc2NC(=O)c2ccc(Br)o2)CC1 | 74.4% (active)
CSc1nc2nc(-c3cccc(C(F)(F)F)c3)ccn2n1 | 27.7% (inactive)
Cc1ccc(NC(=S)N(Cc2ccco2)C(C)c2cccs2)cc1 (stereo not drawn) | 44.2% (inactive)
CC1CCN(c2nc3c(c(=O)[nH]c(=O)n3C)n2CCCc2ccccc2)CC1 | 57.4% (inactive) and 67% (active)
Cc1cc2cc(CN(CCO)C(c3nnnn3CC3CCCO3)C(C)C)c(=O)[nH]c2cc1C (stereo not drawn) | -0.77% (inactive)
C=CCn1c(SC(C)C(=O)OC)nc2c1c(=O)[nH]c(=O)n2C (stereo not drawn) | -1.3% (inactive)
C=CCn1cnc2sc(C)c(-c3ccc(Cl)cc3)c2c1=O | 72.1% (active)
CCCOC(=O)Cn1cnc2sc(C)c(-c3ccc(Cl)cc3)c2c1=O | 27.2% (inactive)
CCOC(=O)c1c(-c2ccc(C)cc2C)csc1NC(=O)CSc1nnnn1C | 63.5% (active)
Cc1cc(-c2cncnc2C2CCCN(CC(=O)Nc3cc(C)on3)C2)on1 (stereo not drawn) | 0.23% (inactive)
Cc1cnc(C(=O)NC(C)c2nc(-c3ccncc3)n[nH]2)cn1 (stereo not drawn) | -35.1% (inactive)
COc1cc(NC(=O)CSc2ncnc3c2sc2nc4cc(C)ccc4cc23)cc(OC)c1 | -7.45% (inactive)
COc1nc(C)c(CC(=O)Nc2ccc3[nH]c4c(c3c2)CCCC4)c(OC)n1 | -85% (inactive)
COC(=O)c1sccc1NC(=O)CCC1CCCC1 | 11.9% (inactive)
CNc1ncnc2c1ncn2[C@@H]1O[C@H](CO)[C@H](O)C1O (stereo partly drawn) | 15.2% (inactive)
Cc1ccccc1CN1CCC(N2CCCCC2)CC1 | -20.6% (inactive)
COc1cccc(C2(NC(=O)c3cccc(N4CCCCS4(=O)=O)c3)CCCC2)c1 | -5.04% (inactive)
CC(C)N(C(=O)CSc1nc(COc2ccccc2)nc2ccccc12)C(C)C | 60.5% (active) and 78.3% (active)
COc1ccc(CSc2nc(N3CCOCC3)c3c(c2C#N)CC(C)(C)OC3)cc1 | 37.4% (inactive)
CC(C)CCSc1ncnc2c1oc1nc3c(cc12)COC(C)(C)C3 | 29.9% (inactive)
CCCc1nc(SCC(=O)OCC)c2c(C)c(C)sc2n1 | 74% (active)

SMILES | induction
Cc1nc2ccccc2c(-c2ccccc2)c1C(=O)c1ccccc1 | 94.7% (active)
COc1cccc(CN2CCN(C(=O)CCn3nnc4ccccc43)[C@@H](C)C2)c1 | -13.9% (inactive)
COc1ccccc1N1N=C(c2cccs2)CC1c1ccccc1 (stereo not drawn) | 38.4% (inactive)
CCc1ccc(NC(=O)C2CCN(C(=O)c3cccs3)CC2)cc1 | 15.7% (inactive)
CC1(C)C2CCC1(C)C(OC(=O)CCn1ccnc1)C2 (stereo not drawn) | -7.75% (inactive)
NC(=O)c1nnn(-c2ccc(S(=O)(=O)N3CCCCC3)cc2)c1N | 11.5% (inactive)
CSc1ncc(C(=O)N2CC(CN3CCOCC3)c3ccccc32)cn1 (stereo not drawn) | -3.66% (inactive)
Cc1cccc2cc(CN(Cc3cccs3)C(c3nnnn3C3CCCC3)C(C)C)c(=O)[nH]c12 (stereo not drawn) | 63.3% (active) and 74.3% (active)
COCCNc1nnc(-c2ccccn2)s1 | -12.4% (inactive)
c1ccc(C(c2ccccc2)N2CCN(Cc3nnnn3C3CCCCC3)CC2)cc1 | 56.5% (inactive)
Cc1nn2c(c1-c1ccccc1)N=C(c1ccco1)CC2c1ccccc1 (stereo not drawn) | 83.8% (active)
CCn1c(SCC(=O)Nc2cc(Cl)ccc2Cl)nc2sc(C)c(C)c2c1=O | 8.59% (inactive)
CCc1cc2cc3c(cc2nc1SCC(=O)Nc1ccccc1Br)OCCO3 | -3.39% (inactive)
NNC(=O)COc1ccc(C2SCCS2)cc1 | -9.97% (inactive)
CCc1cc(N2C3CCC2CC(O)(c2ccco2)C3)n2nc3nc(C)cc(C)c3c2n1 (stereo not drawn) | 13.8% (inactive)
CCOC(=O)c1c(N)nn(C(=O)c2ccccc2)c1-c1ccccc1 | 69.9% (active)
CC(C)(C)c1nc2ccccc2c(=O)n1N1C(=O)c2ccccc2C1=O | 65.2% (active)
CCOc1ccc2[nH]c(=O)c(C(c3nnnn3CCOC)N3CCN(C)CC3)cc2c1 (stereo not drawn) | -18.3% (inactive)
CCC(C)(C)c1ccc(OCC(=O)N(C)C)c(C(C)(C)CC)c1 | 76% (active)
C=COCCNC(=O)C1CCN(c2nc3ccccc3n2CC)CC1 | -36.5% (inactive)
CCCC(NC(=O)c1cnc(SC)nc1)c1cccs1 (stereo not drawn) | -29.9% (inactive)
O=C(COC(=O)c1ccccn1)Nc1cccc2ccccc12 | -6.19% (inactive)
COc1ccc(C2CC(c3cccs3)=NN2C(=O)CSc2nnc(N)s2)cc1OC (stereo not drawn) | -1.37% (inactive)
Cc1ccc(Cn2c3ccccc3n3c(SCC(=O)N4CCc5ccccc54)nnc23)cc1 | -8.29% (inactive)

SMILES | induction
c1ccc(-c2cc(N3CCCCC3)c3ccccc3n2)cc1 | 40.2% (inactive)
CCOC(=O)C(C)NC(=O)c1cc2ccc(F)cc2[nH]1 (stereo not drawn) | -92.7% (inactive)
COC(=O)Cn1c(C)nc2ccccc2c1=O | 6.77% (inactive)
CCCc1nc(SCC(=O)Nc2ccc(S(=O)(=O)N(C)C)cc2)c2ccccc2n1 | 0.33% (inactive)
CCN(CC)C(=O)CSc1nc2c(C)c(C)ccc2cc1C#N | 27.6% (inactive)
Cc1cc(=O)n2c3c(cccc13)CCC2 | 1.93% (inactive)
Cc1cc(-c2cnc(C)nc2C2CCN(C(=O)Cc3ccc(C)s3)CC2)on1 | -15.1% (inactive)
Nc1cc(-c2ccco2)nn(CC(=O)NCc2ccccc2)c1=O | 4.9% (inactive)
N#Cc1c(-c2ccc(F)cc2)cc(C2CC2)nc1SCC(=O)c1cccs1 | 63% (active)
Cc1cc(C)nc(SCCn2c(N3CCC(C)CC3)nc3c2c(=O)[nH]c(=O)n3C)n1 | 1.48% (inactive)
CCn1cc(S(=O)(=O)N2CCC(CCc3ccc(C(=O)O)cc3)CC2)c(C)n1 | -33.1% (inactive)
COc1cc(-c2nnc(SCC(=O)N3CCC(C)CC3)o2)cc(OC)c1OC | -36.6% (inactive)
CCCNc1ncnc2sc(C)c(C)c12 | 17.6% (inactive)
COc1cc(OC)cc(OCC(O)Cn2c(C)nc3ccccc32)c1 (stereo not drawn) | -45% (inactive)
COc1cccc(NC(=O)C(C#N)Cc2cccnc2)c1 (stereo not drawn) | 2.36% (inactive)
O=C(COC(=O)c1cccc(Br)c1)Nc1cccc2c1C(=O)c1ccccc1C2=O | -14.5% (inactive)
CN(C)C(=O)CN1N=C(C(C)(C)C)Cn2c(cc3sccc32)C1=O | -24.7% (inactive)
O=C(/C=C/c1ccccc1)N/C(=C/c1ccccc1)C(=O)Nc1ccccc1O | -4.9% (inactive)
CCc1c(C)nc(NC2CCN(C(=O)c3cccc(N(C)C)c3)CC2)[nH]c1=O | -19.1% (inactive)
COc1ccc(C)cc1N(CC(=O)NC1CCCC1)C(=O)c1snc(C(N)=O)c1N | -63.9% (inactive)
CN1c2ncccc2C(=O)NC12CCN(C(=O)Cn1ncc3ccccc3c1=O)CC2 | -10.6% (inactive)
COc1ccc(S(=O)(=O)NCc2ccc3c(c2)OCO3)c(Cl)c1Cl | -0.88% (inactive)
c1ccc(C(c2nnnn2C2CCCCC2)N2CCc3ccccc3C2)cc1 (stereo not drawn) | 68.5% (active)
COc1ccc(NCc2nnc(SCC(=O)Nc3ccccc3OC)n2C)cc1 | -42.3% (inactive)

SMILES | induction
COc1cc(C2NC(=O)NC(C)=C2C(=O)Nc2ccc(C)cc2C)ccc1O (stereo not drawn) | 5.85% (inactive)
O=C1Cc2ccccc2Sc2ccc(Cl)cc21 | 61.4% (active)
CC(C)Cc1nc(Cl)c(C#N)c2c1CCC2 | 6.62% (inactive)
Cc1ccc2cc(C(c3nnnn3C3CCCC3)N3CCC(C)CC3)c(=O)[nH]c2c1C (stereo not drawn) | -2.6% (inactive)
CCC(C)NC(=O)CSc1nc2cc3c(cc2cc1C#N)OCCO3 (stereo not drawn) | 33.9% (inactive)
O=[N+]([O-])c1ccc(Sc2nc3c(c(C(F)(F)F)n2)CCCC3)nc1 | 34.3% (inactive)
O=C(Cn1nc2c3ccccc3ncn2c1=O)NCc1cccs1 | 4.57% (inactive)
CC[N+](C)(CC[N+](C)(C)C)Cc1cc2ccccc2o1 (stereo not drawn) | -3.15% (inactive)
C/C=N/N(c1ccccc1)c1ccccc1 | 64.5% (active)
Cc1ccccc1-c1n[nH]c(=S)n1C | 25.6% (inactive)
O=C(Nc1ccccc1N1CCCCC1)c1cccc(F)c1 | 66.7% (active)
Cc1cccc2cc(CN(Cc3ccc4c(c3)OCO4)Cc3nnnn3C3CCCC3)c(=O)[nH]c12 | 42.4% (inactive)
COc1ccc(C2(NCc3ccccc3-n3cccn3)CC2)cc1 | 7.61% (inactive)
Cc1cccc(-n2c(C)c3c(C)nnc(C)c3c2C)c1 | -24.2% (inactive)
CCCc1cc(-c2n[nH]c(=S)n2CC)c2ccccc2n1 | 20.9% (inactive)
COc1ccccc1NC(=S)N(Cc1cc2c(C)cc(C)cc2[nH]c1=O)C1CCCC1 | 3.07% (inactive)
CCOC(=O)CNC(=O)CSc1nnnn1-c1cc(C)ccc1C | -4.73% (inactive)
COc1cc(C2NC(=O)NC(C)=C2C(=O)Nc2cc(Cl)ccc2C)cc(OC)c1OC (stereo not drawn) | -22.7% (inactive)
COc1cccc(-c2ccc(NS(=O)(=O)c3ccc4c(c3)CCC(=O)N4)cc2)c1 | -97.5% (inactive)
O=c1cc(N2CCCCC2)c(-c2ccccc2)nn1Cc1cccc(F)c1 | 90% (active)
CCOc1cccc(/C(O)=C2/C(=O)C(=O)N(CCN3CCOCC3)C2c2ccc(C)o2)c1 (stereo not drawn) | -20% (inactive)
